# Several values for one entry are separate records, joined by “and”; a condition that tells them apart may be missing. Equal entries are not always repeated. Activity calls are given as the source filed them. The rule behind the calls is not given here.
# Target: Pantothenate synthetase (Mycobacterium tuberculosis (strain ATCC 25618 / H37Rv)) (UniProt P9WIL5)
# Experiment: Recombinant Mtb pantothenate synthetase (PanC) inhibitors, coupled enzyme, confirmatory (AID 375);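 note: 0% = full reaction with vehicle and 100% = no enzyme background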
# Details: coupled enzyme assay; at 10 µM, active compounds read high
# Pantothenate synthetase (Mycobacterium tuberculosis (strain ATCC 25618 / H37Rv)), sequence (P9WIL5 whole entry, looked up): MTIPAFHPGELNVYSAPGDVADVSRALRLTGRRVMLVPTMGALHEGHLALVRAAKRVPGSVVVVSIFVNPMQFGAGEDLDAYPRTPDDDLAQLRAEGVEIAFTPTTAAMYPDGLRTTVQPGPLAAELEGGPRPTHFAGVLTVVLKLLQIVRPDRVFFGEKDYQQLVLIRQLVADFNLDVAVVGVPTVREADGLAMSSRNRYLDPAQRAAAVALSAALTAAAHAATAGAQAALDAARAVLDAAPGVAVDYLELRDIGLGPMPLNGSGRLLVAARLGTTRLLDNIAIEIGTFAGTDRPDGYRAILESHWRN
row,SMILES,inhibition
1,CN(C)c1cccc(N=C2C=C(N3CCOCC3)CC(C)(C)C2)c1,0% (inactive)
2,COC(=O)c1cc(=O)n2c(-c3ccc(OC)cc3)csc2n1,3% (inactive)
3,COCCOC(=O)C1=C(C)NC(=O)CC1c1cc2c(cc1Br)OCO2 (stereo not given),1% (inactive)
4,CC(C(=O)N1CCCCC1)n1sc2ccccc2c1=O (stereo not given),0% (inactive)
5,CCC(=O)N1CCc2cc(S(=O)(=O)CCC(=O)Nc3c(C)n(C)n(-c4ccccc4)c3=O)ccc21,7% (inactive)
6,CC1CCN(C(=O)Cn2cc3c(n2)CCCC3)CC1,0% (inactive)
7,O=C(NCCN1CCN(c2ccccc2)CC1)c1ccc(NC(=O)C2CCCO2)cc1 (stereo not given),2% (inactive)
8,Cc1cc(C(=O)COC(=O)c2n[nH]c3ccccc23)c(C)n1C,0% (inactive)
9,CCOC(=O)NC(=O)CSc1nnc(C)s1,4% (inactive)
10,COc1ccc(NC(=O)COc2ccccc2)c(OC)c1,0% (inactive)
11,CS(=O)(=O)Nc1ccc([N+](=O)[O-])cc1Oc1ccccc1,0% (inactive)
12,COC(=O)c1ccccc1S(=O)(=O)N(Cc1cc2cc3c(cc2[nH]c1=O)OCO3)C1CCCCC1,1% (inactive)
13,Cc1c(C(=O)NCc2cccnc2)sc2ncn(CC(=O)N3CCCCC3C)c(=O)c12 (stereo not given),0% (inactive)
14,CCN(CC)CC(=O)Nc1c(C)cccc1C,7% (inactive) and 0% (inactive)
15,O=C(CSc1nnc2sc3ccccc3n12)c1ccco1,0% (inactive)
16,Cc1ccc2[nH]c(=O)c(CN(Cc3ccc4c(c3)OCO4)Cc3nnnn3Cc3ccco3)cc2c1,0% (inactive)
17,CN1CCN(C(=O)c2ccc(CS(=O)(=O)c3c(Cl)cccc3Cl)o2)CC1,16% (inactive)
18,c1ccc2c(CC3=NCCN3)cccc2c1,0% (inactive)
19,COc1cccc(-c2nc3n(n2)C(c2cccs2)C(C(=O)Nc2cccnc2)=C(C)N3)c1 (stereo not given),0% (inactive)
20,CC(C)(C)NC(=O)CC(CC(=O)O)c1ccccc1 (stereo not given),0% (inactive)

row,SMILES,inhibition
1,Cc1cc2ncn(C(=O)N3CCOCC3)c2cc1C,0% (inactive)
2,Cc1ccc2nc3c(cc2c1)CN(Cc1ccco1)C(=NCC1CCCO1)S3 (stereo not given),0% (inactive)
3,COCCNC(=O)Cn1nc(C(F)(F)F)c(Br)c1C,0% (inactive)
4,CCOC(=O)c1cccc(NC(=O)Cn2cnc3c2c(=O)n(C)c(=O)n3C)c1,4% (inactive)
5,COc1ccccc1CN1C(=O)CCC1(C)C(=O)NC1CCCCCC1 (stereo not given),8% (inactive)
6,CCCCNC(=O)OCCNC(=O)NC,0% (inactive)
7,Cc1ccc(-c2nc3cc(NC(=O)C(C)C)ccc3o2)cc1,0% (inactive)
8,C=C(CC)C(=O)c1ccc(OCC(=O)O)c(Cl)c1Cl,0% (inactive)
9,Nc1cc(CN2C(=O)c3ccccc3C2=O)cc(Cl)c1O,0% (inactive)
10,Cc1ccc(NC(=O)CSc2nnc(Cc3cccn3C)n2-c2ccc(F)cc2)cc1,6% (inactive)
11,C=CCN1C(=O)/C(=C2/Sc3ccccc3N2C)SC1=Nc1c(C)n[nH]c1C,1% (inactive)
12,CC1(C)SC2[C@H](NC(=O)C(NC(=O)N3CCNC3=O)c3ccccc3)C(=O)N2C1C(=O)O (stereo not given in full),0% (inactive)
13,Cc1cc(C)c2c(n1)nn1c(N3CCOCC3)cc(C)nc21,0% (inactive)
14,O=C(Nc1ccncc1)c1cccc(F)c1,6% (inactive)
15,Cc1ccc(-c2nnc(N(C)C(=O)c3ccccn3)s2)cn1,0% (inactive)
16,CCN(CC(=O)Nc1ccc2c(c1)CCC2)Cc1nc2ccccc2c(=O)[nH]1,4% (inactive)
17,CCOC(=O)C1CCCN(Cc2nc(N)nc(Nc3ccccc3)n2)C1 (stereo not given),10% (inactive)
18,COCCOC(=O)C1=C(C)NC(C)=C(C(=O)OC(C)C)C1c1cccc([N+](=O)[O-])c1 (stereo not given),0% (inactive)
19,Cc1nc2sccn2c(=O)c1CCN1CCC(=C(c2ccc(F)cc2)c2ccc(F)cc2)CC1,0% (inactive)
20,O=C(Nc1cccc(C(F)(F)F)c1)c1ccco1,0% (inactive)
